Assay results as given in PubChem BioAssay.
For some assays here: Potency and affinity values are given separately. The source made the active and inactive calls. Unless noted, how the calls were made is not given here.

Columns and labels:
[1] = antimalarial activity against Dd2 strain (AID 2302;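 active means growth inhibition above 50% at the single 2 µM test dose, taken to imply half-maximal potency below 2 µM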;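 further: 0% = DMSO untreated growth and 100% = chloroquine plus artemisinin killed control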); conditions: P. falciparum Dd2 in RBCs, LDH growth readout, 72 h; at 2 µM; stronger effect = higher value
[2] = human hepatoma cell viability loss – ATP luminescence, cytotoxicity control for P. falciparum antimalarial project, primary screen (AID 2303;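 active means inhibition above 50%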;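 further: 0% = DMSO wells and 100% = digitonin-killed cells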); conditions: HepG2 viability, 24-48 h, at 10 µM, stronger effect = higher value
[3] = target: L-lactate dehydrogenase (Plasmodium falciparum (isolate CDC / Honduras)) (UniProt Q27743); experiment: PfLDH activity inhibition – cell lysate, 3D7 strain, counter-screen for P. falciparum growth inhibition project (AID 2304);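 further: 0% = vehicle and 100% = reference inhibitor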; conditions: P. falciparum 3D7 crude extract, LDH APAD/NBT absorbance; at 2 µM; stronger effect = higher value
L-lactate dehydrogenase (Plasmodium falciparum (isolate CDC / Honduras)), sequence (Q27743 whole entry, looked up): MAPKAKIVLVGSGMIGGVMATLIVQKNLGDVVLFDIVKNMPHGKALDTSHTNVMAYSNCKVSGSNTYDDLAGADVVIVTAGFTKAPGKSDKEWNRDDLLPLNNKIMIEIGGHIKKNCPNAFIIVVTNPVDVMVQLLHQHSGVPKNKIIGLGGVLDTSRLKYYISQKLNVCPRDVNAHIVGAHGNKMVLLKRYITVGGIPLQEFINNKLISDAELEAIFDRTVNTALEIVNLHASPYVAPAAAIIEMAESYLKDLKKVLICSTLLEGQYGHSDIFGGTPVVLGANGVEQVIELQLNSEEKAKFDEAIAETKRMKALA

[4] = inhibition of 3D7 malaria parasite growth – strain 3D7 (AID 2306);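 further: 0% = DMSO wells and 100% = chloroquine plus artemisinin control wells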; conditions: P. falciparum 3D7 erythrocytic growth, LDH absorbance, 72 h; at 2 µM; stronger effect = higher value
[5] = target: Calcium-dependent protein kinase 1 (Plasmodium falciparum (isolate 3D7)) (UniProt P62344); experiment: PfCDPK1 kinase inhibitors, biochemical, TCAMS library (AID 1159585; cut-off not given, nearly all actives have IC50 up to about 0.98 µM;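 further: inhibitors leave more ATP so luminescence rises with inhibition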); conditions: recombinant PfCDPK1, Kinase-Glo ATP depletion luminescence
Calcium-dependent protein kinase 1 (Plasmodium falciparum (isolate 3D7)), sequence (P62344 whole entry, looked up): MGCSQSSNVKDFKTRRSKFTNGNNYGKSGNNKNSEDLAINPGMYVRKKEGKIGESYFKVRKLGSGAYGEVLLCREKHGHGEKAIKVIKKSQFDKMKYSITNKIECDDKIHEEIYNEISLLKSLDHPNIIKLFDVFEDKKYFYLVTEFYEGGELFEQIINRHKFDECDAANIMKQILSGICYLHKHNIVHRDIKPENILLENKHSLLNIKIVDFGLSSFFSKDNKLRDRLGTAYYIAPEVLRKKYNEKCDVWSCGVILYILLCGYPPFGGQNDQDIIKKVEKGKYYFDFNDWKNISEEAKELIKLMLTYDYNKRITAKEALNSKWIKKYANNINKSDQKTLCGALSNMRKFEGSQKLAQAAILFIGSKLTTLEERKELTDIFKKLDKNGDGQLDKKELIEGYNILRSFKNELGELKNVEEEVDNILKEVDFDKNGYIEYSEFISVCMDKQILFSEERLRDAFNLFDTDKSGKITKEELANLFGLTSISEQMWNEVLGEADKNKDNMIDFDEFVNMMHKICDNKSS

[6] = target: Plasmodium falciparum protein kinase 6 (PK6, PF3D7_1337100) (UniProt Q8IDW1); experiment: PfPK6 kinase inhibitors, biochemical, TCAMS library (AID 1159586); conditions: recombinant PfPK6, Kinase-Glo ATP depletion luminescence
Plasmodium falciparum protein kinase 6 (PK6, PF3D7_1337100), sequence (Q8IDW1 1-305): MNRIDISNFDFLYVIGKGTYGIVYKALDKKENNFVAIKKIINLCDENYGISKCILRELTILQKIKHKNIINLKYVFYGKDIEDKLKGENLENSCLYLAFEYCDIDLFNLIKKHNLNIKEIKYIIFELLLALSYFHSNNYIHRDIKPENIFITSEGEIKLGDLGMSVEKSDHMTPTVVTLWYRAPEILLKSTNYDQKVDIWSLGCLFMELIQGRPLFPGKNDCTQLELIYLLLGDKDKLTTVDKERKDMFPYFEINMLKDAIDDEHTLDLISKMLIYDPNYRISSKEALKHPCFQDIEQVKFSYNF

[7] = target: Protein kinase 7 (PK7), Plasmodium falciparum 3D7 (PF3D7_0213400) (UniProt Q7YTF7); experiment: inhibition of Plasmodium PK7 catalytic activity – biochemical, TCAMS antimalarial set, Kinase-Glo luminescence (AID 1159587); conditions: recombinant PfPK7, Kinase-Glo ATP depletion luminescence
Protein kinase 7 (PK7), Plasmodium falciparum 3D7 (PF3D7_0213400), sequence (Q7YTF7 1-343): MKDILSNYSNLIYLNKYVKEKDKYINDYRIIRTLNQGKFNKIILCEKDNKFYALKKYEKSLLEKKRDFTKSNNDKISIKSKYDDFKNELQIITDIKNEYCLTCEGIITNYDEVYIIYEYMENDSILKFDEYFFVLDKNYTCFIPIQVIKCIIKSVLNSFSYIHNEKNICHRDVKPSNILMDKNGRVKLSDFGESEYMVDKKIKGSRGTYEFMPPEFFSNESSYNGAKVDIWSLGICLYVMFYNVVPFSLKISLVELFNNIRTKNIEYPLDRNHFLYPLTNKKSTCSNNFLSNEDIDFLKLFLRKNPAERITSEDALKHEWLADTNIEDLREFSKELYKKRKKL

[8] = target: Calcium-dependent protein kinase 4 (Plasmodium falciparum (isolate 3D7)) (UniProt Q8IBS5); experiment: PfCDPK4 kinase inhibitors, biochemical, TCAMS library (AID 1159588; cut-off not given, nearly all actives have IC50 up to about 0.91 µM); conditions: recombinant PfCDPK4, Kinase-Glo ATP depletion luminescence
Calcium-dependent protein kinase 4 (Plasmodium falciparum (isolate 3D7)), sequence (Q8IBS5 whole entry, looked up): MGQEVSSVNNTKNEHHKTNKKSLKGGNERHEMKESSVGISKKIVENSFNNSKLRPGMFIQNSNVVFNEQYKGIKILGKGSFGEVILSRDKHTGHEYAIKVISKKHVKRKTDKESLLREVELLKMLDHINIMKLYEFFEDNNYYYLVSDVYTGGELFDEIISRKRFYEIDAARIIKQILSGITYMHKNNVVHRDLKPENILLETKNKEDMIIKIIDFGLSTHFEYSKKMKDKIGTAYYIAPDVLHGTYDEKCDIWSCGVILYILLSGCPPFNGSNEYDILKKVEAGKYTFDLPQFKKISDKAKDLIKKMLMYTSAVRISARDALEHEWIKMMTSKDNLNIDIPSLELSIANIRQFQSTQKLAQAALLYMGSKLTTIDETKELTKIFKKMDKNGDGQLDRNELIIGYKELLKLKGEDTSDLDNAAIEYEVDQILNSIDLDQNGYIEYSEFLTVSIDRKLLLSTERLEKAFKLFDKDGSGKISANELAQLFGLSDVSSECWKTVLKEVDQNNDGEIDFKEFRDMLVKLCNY

Cc1cc(NN=Cc2ccc(Cl)cc2)c2cccc(C)c2n1
inactive: growth inhibition [1] 47% | inhibition [2] -1% | inhibition [3] 2% | outcome [5] | outcome [6] | outcome [7] | outcome [8]
active: growth inhibition [4] 103%

Nc1ccc2[nH]cc(C3CCN(CCC4CCN(C(=O)/C=C/c5ccc(Cl)c(Cl)c5)CC4)CC3)c2n1
inactive: inhibition [2] 27% | inhibition [3] 0% | outcome [5] | outcome [6] | outcome [7] | outcome [8]
active: growth inhibition [1] 78% | growth inhibition [4] 100%

Cc1cc(N(C)C)nc(Nc2ccc(NS(=O)(=O)c3ccccc3)cc2)n1
active: growth inhibition [4] 92%
inactive: growth inhibition [1] 11% | inhibition [2] -3% | inhibition [3] -1% | outcome [5] | outcome [6] | outcome [7] | outcome [8]

c1ccc(C2CCN(Cc3ccc(-c4c[nH]c5nc(NC6CCCC6)ncc45)cc3)CC2)cc1
inactive: growth inhibition [1] 9% | inhibition [2] 39% | inhibition [3] -1% | outcome [5] | outcome [6] | outcome [7] | outcome [8]
active: growth inhibition [4] 82%

Fc1ccc2nc(-c3ccc(-c4ccc(CN5CCCCC5)cc4)s3)[nH]c2c1
active: growth inhibition [1] 100% | growth inhibition [4] 92%
inactive: inhibition [2] 42% | inhibition [3] -2% | outcome [5] | outcome [6] | outcome [7] | outcome [8]

COc1ccc2ccccc2c1C=NNc1cc(C)nc2c(C)cccc12
active: growth inhibition [1] 94% | growth inhibition [4] 102%
inactive: inhibition [2] -3% | inhibition [3] -4% | outcome [5] | outcome [6] | outcome [7] | outcome [8]

CN(C)c1ccc(CN2CCC(CNC(=O)c3cc(-c4cccc(C(F)(F)F)c4)cs3)C2)cc1 (stereo not given)
inactive: growth inhibition [1] 34% | inhibition [2] 39% | inhibition [3] 0% | outcome [5] | outcome [6] | outcome [7] | outcome [8]
active: growth inhibition [4] 96%

Cc1nc2ccc([N+](=O)[O-])cc2c(=O)n1OCc1ccccc1
active: growth inhibition [4] 98%
inactive: growth inhibition [1] -1% | inhibition [2] 2% | inhibition [3] -2% | outcome [5] | outcome [6] | outcome [7] | outcome [8]

O=S(=O)(c1ccc(Cl)cc1Cl)N1CCCCC(c2ccc(C(F)(F)F)cc2)=N1
inactive: inhibition [2] 10% | inhibition [3] 4% | outcome [5] | outcome [6] | outcome [7] | outcome [8]
active: growth inhibition [1] 99% | growth inhibition [4] 100%

CN1CCN(CCCNc2ncc3c(-c4ccc(NC(=O)Nc5cc(C(F)(F)F)ccc5F)c(F)c4)nn(C)c3n2)CC1
active: growth inhibition [1] 94% | inhibition [2] 100% | growth inhibition [4] 98%
inactive: inhibition [3] 1% | outcome [5] | outcome [6] | outcome [7] | outcome [8]

CC1CCN(C(=O)C(Cc2c[nH]c3ccccc23)NS(=O)(=O)c2ccc(Cl)cc2)CC1 (stereo not given)
inactive: inhibition [2] -22% | inhibition [3] -4% | outcome [5] | outcome [6] | outcome [7] | outcome [8]
active: growth inhibition [1] 99% | growth inhibition [4] 100%

C=Cc1c(C2CCN(CCCCNC(=O)c3ccc(-c4ccc(C#N)cc4)cc3)CC2)ccc2c1CCCC2
active: growth inhibition [1] 75% | inhibition [2] 75% | growth inhibition [4] 94%
inactive: inhibition [3] 1% | outcome [5] | outcome [6] | outcome [7] | outcome [8]

CN1CCN(c2ccnc3ccc(NC(=O)Cc4ccc(OCc5ccccc5)cc4)cc23)CC1
active: growth inhibition [1] 89% | growth inhibition [4] 100%
inactive: inhibition [2] 6% | inhibition [3] -1% | outcome [5] | outcome [6] | outcome [7] | outcome [8]

Cc1cccc2[nH]c(-c3ccc(-c4cccc(NC(=O)NCc5ccc(F)cc5)c4)cc3)nc12
active: growth inhibition [1] 100% | inhibition [2] 82% | growth inhibition [4] 101%
inactive: inhibition [3] -1% | outcome [5] | outcome [6] | outcome [7] | outcome [8]

Cc1cccc(C(=O)Nc2ccnc(N3CCC(N(C)Cc4ccccc4)CC3)c2)c1
inactive: growth inhibition [1] 2% | inhibition [2] 12% | inhibition [3] -1% | outcome [5] | outcome [6] | outcome [7] | outcome [8]
active: growth inhibition [4] 93%

Cc1cccc(C(=O)Nc2ccnc(N3CCCN(Cc4cccc(O)c4)CC3)c2)c1
inactive: growth inhibition [1] 13% | inhibition [2] -21% | inhibition [3] 3% | outcome [5] | outcome [6] | outcome [7] | outcome [8]
active: growth inhibition [4] 84%

CC(=O)c1ccc(O)c(CC(O)CO)c1 (stereo not given)
inactive: growth inhibition [1] -1% | inhibition [2] 3% | inhibition [3] 4% | outcome [5] | outcome [6] | outcome [7] | outcome [8]
active: growth inhibition [4] 100%

COc1ccc2nccc([C@@H](O)CN3CCC(NCCOc4ccc(F)cc4[N+](=O)[O-])CC3)c2c1
inactive: inhibition [2] 8% | inhibition [3] -1% | outcome [5] | outcome [6] | outcome [7] | outcome [8]
active: growth inhibition [1] 92% | growth inhibition [4] 99%

COc1ccc(Nc2nccc(NCCNC(=O)Nc3ccccc3F)n2)cc1
active: growth inhibition [4] 85%
inactive: growth inhibition [1] 4% | inhibition [2] 4% | inhibition [3] 1% | outcome [5] | outcome [6] | outcome [7] | outcome [8]

Cc1cccc2[nH]c(-c3ccc(-c4ccc(CN5CCC(CO)CC5)cc4)s3)nc12
active: growth inhibition [1] 82% | growth inhibition [4] 101%
inactive: inhibition [2] 15% | inhibition [3] -10% | outcome [5] | outcome [6] | outcome [7] | outcome [8]

C#CCCOc1ccc2ccccc2c1CNCCCCCCNCc1c(OCCC#C)ccc2ccccc12
active: growth inhibition [1] 65% | inhibition [2] 100% | growth inhibition [4] 100%
inactive: inhibition [3] 2% | outcome [5] | outcome [6] | outcome [7] | outcome [8]

Cc1ccc(C)c(S(=O)(=O)Nc2ccc(Br)cc2C(=O)Nc2cccc(C(F)(F)F)c2)c1
inactive: inhibition [3] -7% | outcome [5] | outcome [6] | outcome [7] | outcome [8]
active: growth inhibition [1] 98% | inhibition [2] 56% | growth inhibition [4] 81%

CO/C(=C\C=C\c1cc2cc(Cl)c(Cl)cc2[nH]1)C(=O)NCCCN1CCN(c2cccc(OCC(=O)Nc3ccccc3)c2)CC1
inactive: inhibition [2] 49% | inhibition [3] -1% | outcome [5] | outcome [6] | outcome [7] | outcome [8]
active: growth inhibition [1] 81% | growth inhibition [4] 100%

CN1CCCc2ccc(NC(=O)Nc3ccc(Cl)c(Cl)c3)cc2C1
active: growth inhibition [4] 89%
inactive: growth inhibition [1] 22% | inhibition [2] -13% | inhibition [3] -2% | outcome [5] | outcome [6] | outcome [7] | outcome [8]

CC1(C)N=C(N)N=C(N)N1OCCCOc1cccc(C(=O)O)c1
inactive: inhibition [3] -6% | outcome [5] | outcome [6] | outcome [7] | outcome [8]
active: growth inhibition [1] 96% | inhibition [2] 73% | growth inhibition [4] 94%

O=C(NC1CC1)c1cnc(N2CCC(c3ccccc3)CC2)c(Cl)c1
active: growth inhibition [1] 95% | growth inhibition [4] 94%
inactive: inhibition [2] 6% | inhibition [3] 0% | outcome [5] | outcome [6] | outcome [7] | outcome [8]

CCC(C)CN1CCN(c2cc(NC(=O)c3cccs3)ccn2)C(C)C1 (stereo not given)
active: growth inhibition [1] 72% | growth inhibition [4] 88%
inactive: inhibition [2] 5% | inhibition [3] 0% | outcome [5] | outcome [6] | outcome [7] | outcome [8]

CC(=O)Nc1nc(C(=O)Nc2ccc(-c3cccc(-c4nc5c(C)cccc5[nH]4)c3)cc2)cs1
inactive: inhibition [3] -4% | outcome [5] | outcome [6] | outcome [7] | outcome [8]
active: growth inhibition [1] 73% | inhibition [2] 100% | growth inhibition [4] 101%

COc1c(C2CCN(CCCCNC(=O)c3ccc(-c4ccc(NC(=O)C(F)(F)F)cc4)cc3)CC2)ccc2c1CCCC2
active: inhibition [2] 95% | growth inhibition [4] 86%
inactive: growth inhibition [1] 33% | inhibition [3] 8% | outcome [5] | outcome [6] | outcome [7] | outcome [8]

Cc1cnc(C(=O)Nc2cccc(-c3ccc(-c4nc5ccc(F)cc5[nH]4)cc3)c2)cn1
active: growth inhibition [4] 102%
inactive: growth inhibition [1] 13% | inhibition [2] 19% | inhibition [3] -2% | outcome [5] | outcome [6] | outcome [7] | outcome [8]

c1cncc(-c2cc(N3CCc4ccccc4C3)nc(-c3ccncc3)n2)c1
active: growth inhibition [1] 100% | inhibition [2] 56% | growth inhibition [4] 100%
inactive: inhibition [3] -5% | outcome [5] | outcome [6] | outcome [7] | outcome [8]

CC[C@H]1CN(C/C=C/c2ccc(OC)cc2)CC[C@H]1CCCc1ccnc2ccc(O)cc12
active: growth inhibition [1] 72% | growth inhibition [4] 99%
inactive: inhibition [2] 24% | inhibition [3] 1% | outcome [5] | outcome [6] | outcome [7] | outcome [8]

Cc1cccc(NC(=O)Nc2cccc(-c3ccc(-c4nc5ccc(C(F)(F)F)cc5[nH]4)cc3)c2)c1
inactive: inhibition [2] 44% | inhibition [3] -1% | outcome [5] | outcome [6] | outcome [7] | outcome [8]
active: growth inhibition [1] 94% | growth inhibition [4] 101%

O=C(c1cc(C(=O)Nc2ccccc2)c(=O)n(-c2ccccc2)c1)c1cc(Cl)ccc1O
inactive: inhibition [2] 9% | inhibition [3] -1% | outcome [5] | outcome [6] | outcome [7] | outcome [8]
active: growth inhibition [1] 95% | growth inhibition [4] 100%

Nc1nc(N)c2cc3ccc(OCc4ccccc4)cc3nc2n1
inactive: inhibition [3] 0% | outcome [5] | outcome [6] | outcome [7] | outcome [8]
active: growth inhibition [1] 75% | inhibition [2] 78% | growth inhibition [4] 100%

O=S(=O)(Nc1cccc(CCN2CCC(N3CCCCC3)CC2)c1)c1cccc2ccccc12
inactive: inhibition [2] 23% | inhibition [3] 2% | outcome [5] | outcome [6] | outcome [7] | outcome [8]
active: growth inhibition [1] 63% | growth inhibition [4] 99%

COc1ccccc1CCNc1nc(C)cc(N[C@@H](Cc2ccccc2)C(=O)NCCCOC(C)C)n1
active: growth inhibition [4] 99%
inactive: growth inhibition [1] 32% | inhibition [2] 10% | inhibition [3] -1% | outcome [5] | outcome [6] | outcome [7] | outcome [8]

CC(C)C[C@@H](/C=N/N1CC(=O)NC1=O)NC(=O)[C@H](CC(C)C)NC(=O)c1ccc(OCCN2CCOCC2)cc1
inactive: inhibition [2] 11% | inhibition [3] 1% | outcome [5] | outcome [6] | outcome [7] | outcome [8]
active: growth inhibition [1] 79% | growth inhibition [4] 94%

Cc1noc(C)c1CN1CCCN(c2ccc3c(c2)CCN(Cc2ccc(-c4ncc[nH]4)cc2)CC3)CC1
inactive: growth inhibition [1] 39% | inhibition [2] 1% | inhibition [3] 2% | outcome [5] | outcome [6] | outcome [7] | outcome [8]
active: growth inhibition [4] 98%

CC(COc1ccc2c(c1)OC(C)(C)CC2c1ccccc1)NCC(O)c1cccc(Cl)c1 (stereo not given)
active: growth inhibition [1] 96% | growth inhibition [4] 98%
inactive: inhibition [2] 1% | inhibition [3] 3% | outcome [5] | outcome [6] | outcome [7] | outcome [8]
